The panel holds about 83,000 compounds, 20% with a hit somewhere; the sample as a whole holds those more often.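 Percent growth is the endpoint: 0 to 100 indicates growth inhibition (40 means 60% inhibition), 0 means no net growth, and negative values indicate cell death.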 The source made the active and inactive calls. How the source made its calls: active means growth percent below 10; inactive means the rest.
Tests used:
Assay in all cases: NCI-60 one-dose screen, 48 h (100 = growth as untreated, 0 = no growth, -100 = all killed)
Settings in all cases: 10 µM unless noted
[1] = tested on: NCI-H23 lung
[2] = tested on: NCI-H226 lung
[3] = tested on: NCI-H322M lung
[4] = tested on: HOP-62 NSCLC
[5] = tested on: NCI-H460 lung
[6] = tested on: HOP-92 NSCLC
[7] = tested on: NCI-H522 lung
[8] = tested on: A549/ATCC NSCLC
[9] = tested on: 786-0 renal
[10] = tested on: COLO 205 colon

Measured: growth

CCN(CC)CC[n+]1cc2cc(OC)c(OC)cc2c2ccc3cc4c(cc3c21)OCO4
active: [1] 3.47% | [3] -15.9% | [4] -4.95% | [5] -65.7% | [7] -19.1% | [8] -41.2% | [9] 3.36%
inactive: [2] 29.7% | [6] 14.7% | [10] 13.9%

CCN1C(=O)N(CC)C2Nn3c(s/c(=C\c4ccc(OC)cc4)c3=O)=NC21 (stereo not given)
inactive: [1] 76.3% | [2] 85.1% | [3] 82.6% | [4] 55.8% | [5] 32.2% | [6] 75.4% | [7] 12.2% | [8] 50.7% | [9] 34.6% | [10] 31.7%

CCOc1ccc(Nc2nc(-c3ccc4c(c3)NC(=O)CO4)cs2)cc1
inactive: [1] 45.7% | [2] 46.9% | [3] 84.8% | [4] 95.9% | [5] 40.7% | [6] 87.3% | [7] 14.6% | [8] 71.7% | [9] 71.1% | [10] 88.5%

COc1cc2nc(-c3ccc(C(F)(F)F)cc3)cc(OCCCN3CCCC3)c2cc1OC
active: [2] -8.25%
inactive: [1] 57.3% | [3] 62.8% | [4] 63.6% | [5] 22% | [6] 23.2% | [7] 28.5% | [8] 39.9% | [9] 48.4% | [10] 22.1%

Cc1ccccc1NS(=O)(=O)c1cccc(C(=O)Nc2ccc(Br)cc2)c1
inactive: [1] 18.5% [25 µM] | [2] 29.1% [25 µM] | [3] 64.2% [25 µM] | [4] 80.7% [25 µM] | [5] 35.8% [25 µM] | [6] 21.1% [25 µM] | [7] 39.6% [25 µM] | [8] 38.1% [25 µM] | [9] 53.6% [25 µM] | [10] 52.4% [25 µM]

O=C(O)c1ccc2c(c1)C(=O)N(Cc1ccccc1)C2=O
inactive: [1] 98.5% | [2] 92.7% | [3] 96% | [4] 95.8% | [5] 102% | [6] 86.2% | [7] 91.4% | [8] 101% | [9] 95.5% | [10] 107%

N#Cc1cccc(-c2ccc3c(c2)NC(=O)/C3=C\c2ccc[nH]2)c1
inactive: [1] 34.2% | [2] 41.6% | [3] 45.5% | [4] 62.7% | [5] 22.4% | [6] 56.7% | [7] 28.7% | [8] 86.5% | [9] 74.5%
active: [10] 3.47%

COc1cc(C2C3CC4CCCC[C@H]4N3[C@@]3(C(=O)Nc4cc(Cl)ccc43)C2C(=O)c2nc3ccccc3[nH]2)cc(OC)c1OC (stereo not given in full)
inactive: [1] 75.1% | [2] 76.1% | [3] 88.3% | [4] 90.1% | [5] 42% | [6] 64.2% | [7] 68.2% | [8] 43.3% | [9] 67% | [10] 59.7%

C=C1C(=O)O[C@H]2[C@H]1CC/C(CNC(=O)C(C)c1ccc(CC(C)C)cc1)=C\CC[C@@]1(C)O[C@@H]21 (stereo not given in full)
inactive: [1] 51.4% | [2] 75.1% | [3] 72.3% | [4] 60% | [5] 36.2% | [8] 42.2%
active: [6] -19.1% | [7] 7.53% | [9] -86% | [10] -34.8%

Cn1ccnc1C(=O)/C=C/c1ccc(CC(=O)Nc2ccc(Cl)cc2)cc1
inactive: [1] 19.2% | [2] 76.7% | [6] 72% | [9] 11.3%
active: [3] 6.08% | [4] -21.2% | [5] -27.6% | [7] 6.86% | [8] 6% | [10] 7.39%

C/C(=N\NC(=O)CSc1nc2ccccc2c(=O)n1Cc1ccc(S(N)(=O)=O)cc1)c1ccc(F)cc1
inactive: [1] 105% | [2] 102% | [3] 102% | [4] 98.8% | [5] 103% | [6] 124% | [7] 18.1% | [8] 102% | [9] 104% | [10] 115%

COc1ccc(Cc2cnc(NC(=O)c3ccc4c(c3)OCCO4)s2)cc1
active: [2] 1.86% | [5] 6.33% | [7] -2.66% | [10] -6.28%
inactive: [1] 18.8% | [3] 41.3% | [4] 29.1% | [6] 57.8% | [8] 16.1% | [9] 26.6%

COc1cccc(-c2cc(C(=O)Nc3ccc(/C=C/c4ccc(OC5CCN(C)CC5)cc4)cc3)ccc2OC)c1
active: [3] 5.51% | [4] -27.5% | [5] -72.3% | [7] -46.3% | [8] -34% | [9] -95.2%
inactive: [1] 12.6% | [2] 76.2% | [6] 11% | [10] 29.1%

COC(=O)C(OC(C)=O)C(OC(C)=O)c1ccc(OC)c(OC)c1 (stereo not given)
inactive: [1] 96.8% | [2] 98.4% | [3] 93.4% | [4] 98.2% | [5] 104% | [6] 110% | [7] 85.9% | [8] 80.1% | [9] 101% | [10] 123%

OCc1cnc2ccccc2c1NC1CCCCCC1
inactive: [1] 77.4% | [2] 80.4% | [3] 89.3% | [4] 95.8% | [5] 93.1% | [6] 83.6% | [7] 61.7% | [8] 84.6% | [9] 101% | [10] 110%

CCNC(=O)Oc1ccc(/C(=C(\C)c2ccccc2)c2ccc(OCCN(CC)CC)cc2)cc1
inactive: [1] 78.9% | [2] 95.6% | [3] 99% | [4] 96.2% | [5] 86.6% | [6] 70.9% | [7] 93.7% | [8] 65.5% | [9] 66.3% | [10] 52.2%

COc1cc2oc(-c3cccc(C(=O)Nc4ccc(Cl)cc4)c3)cc(=O)c2c(O)c1OC
active: [4] 0.268%
inactive: [1] 72.6% | [2] 66.4% | [3] 58.4% | [5] 20.5% | [6] 10.5% | [7] 60.4% | [8] 47.5% | [9] 38.7% | [10] 74%

N#CC1=C(/N=C/c2ccccc2)Oc2c(ccc3ccccc23)C1c1ccc([N+](=O)[O-])cc1 (stereo not given)
inactive: [1] 80.2% | [2] 65.3% | [3] 93.8% | [4] 89.1% | [5] 95.2% | [6] 88.5% | [7] 86.2% | [8] 101% | [9] 102% | [10] 109%

N#Cc1cc(-c2nc3ccccc3s2)c(=O)n(NS(=O)(=O)c2ccccc2)c1N
inactive: [1] 102% | [2] 85.7% | [3] 108% | [4] 90.1% | [5] 106% | [6] 104% | [7] 94.2% | [8] 117% | [9] 106% | [10] 122%

Cn1c2ccccc2c2c3c(c4c5ccccc5n(C)c4c21)C(=O)OC3
inactive: [1] 97.6% | [2] 80.9% | [3] 87.6% | [4] 90.8% | [5] 97.6% | [6] 95.6% | [7] 88.8% | [8] 104% | [9] 102% | [10] 107%

CCNc1nc2cc(Nc3ccnc4cc(Cl)ccc34)ccc2o1
inactive: [1] 66.9% | [2] 79.6% | [3] 92.9% | [4] 75% | [5] 58% | [6] 56.8% | [7] 61.9% | [8] 67.7% | [9] 81.7% | [10] 72.2%

C#Cc1cccc(NC(=O)c2cccc(NC(=O)CCl)c2)c1
active: [1] -77.6% [8.25 µM] | [2] -32% [8.25 µM] | [4] -24.9% [8.25 µM] | [5] -60.8% [8.25 µM] | [6] -65.3% [8.25 µM] | [7] -65.8% [8.25 µM] | [8] 1.7% [8.25 µM] | [9] -71.8% [8.25 µM] | [10] -53% [8.25 µM]
inactive: [3] 58.8% [8.25 µM]

CC(Sc1nc2ccccc2c(=O)n1CCc1ccc(S(N)(=O)=O)cc1)C(=O)Nc1ccc(Cl)cc1 (stereo not given)
inactive: [1] 79.5% | [2] 76.6% | [3] 73.4% | [4] 84.4% | [5] 94.7% | [6] 107% | [7] 56.3% | [8] 69.6% | [9] 80.2% | [10] 106%

Cc1ccc(-n2c3c(c(-c4ccccc4)c2-c2ccccc2)C2=NCCN2C=N3)cc1
inactive: [1] 84.2% | [2] 72% | [3] 96.6% | [4] 97.6% | [5] 90.9% | [6] 87% | [7] 80.2% | [8] 93.7% | [9] 95% | [10] 101%

c1ccc2cc(Cn3c(-c4cccc5ccccc45)[n+](Cc4ccc5ccccc5c4)c4c5ccccc5c5ccccc5c43)ccc2c1
active: [1] -60.8% | [2] -66% | [3] -25% | [4] -85.1% | [5] -71.7% | [6] -52.3% | [7] -64.2% | [8] -71.7% | [9] -70% | [10] -84.9%

O=C(Nc1ncc(Cc2cc(Cl)ccc2Cl)s1)c1cccs1
inactive: [1] 71.6% | [2] 81% | [3] 62.7% | [4] 55.1% | [5] 33.8% | [6] 48.4% | [7] 43.9% | [8] 38.3% | [9] 78.3% | [10] 67.5%

Source: PubChem BioAssay (NCI)
